“And” between values parts separate entries of the source, which are not always exact repeats. Equal entries are not always repeated. This is part of a sample that, as a whole, favours compounds with a hit. Of some 83,000 tested, about 20% had one in any assay.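 Testing used 96-well plates and a 48-hour single-concentration exposure. Example: -40 means 40% of the starting cells died.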 Unmarked numbers belong to inactive results. The source made the active and inactive calls. The calls were made as follows: active = growth percent below 10; inactive = the rest.

Some test systems named below: MOLT-4 leukemia; SR leukemia; RPMI-8226 leukemia; OVCAR-8 ovarian; OVCAR-5 ovarian; OVCAR-4 ovarian; SK-OV-3 ovarian; IGROV1 ovarian; OVCAR-3 ovarian; HS 578T breast; NCI/ADR-RES ovarian; T-47D breast; BT-549 breast; MDA-MB-435 melanoma; SW-620 colon; MCF7 breast; HCT-116 colon; HCC-2998 colon; KM12 colon.
Assay in all cases: NCI-60 one-dose screen, 48 h (100 = growth as untreated, 0 = no growth, -100 = all killed)
Holding throughout (conditions): 10 µM unless noted

As for `CCCCCCCCCCCCCCCC[n+]1ccccc1`, the growth is -61.5% (active) and -64.2% (active) in the experiment on MOLT-4 leukemia; -32.3% (active) and -40.4% (active) in the experiment with SR leukemia; -67.1% (active) and -42.5% (active) in the experiment with RPMI-8226 leukemia; -72.2% (active) and -41.8% (active) with OVCAR-8 ovarian; -45.6% (active) and -15% (active) in the experiment on OVCAR-5 ovarian; -5.49% (active) and -2.49% (active) in the experiment with OVCAR-4 ovarian. In addition, the growth in the experiment on SK-OV-3 ovarian is -43% (active) and -22.4% (active); in the experiment on IGROV1 ovarian, -73% (active) and -60.1% (active); in the experiment with OVCAR-3 ovarian it was -70.9% (active) and -51% (active); in the experiment with HS 578T breast, -26.3% (active) and -12.5% (active); in the experiment on NCI/ADR-RES ovarian it was 41.7% and 69.3%; in the experiment on T-47D breast, 3.84% (active) and -0.991% (active). Further, the growth is -50.8% (active) and -73.3% (active) in the experiment on BT-549 breast; -82.2% (active) and -80.6% (active) with MDA-MB-435 melanoma; -84.8% (active) and -29.2% (active) in the experiment on SW-620 colon; -21.9% (active) and -2.32% (active) with MCF7 breast; -65% (active) and -95.5% (active) in the experiment with HCT-116 colon; -80.8% (active) and -60.6% (active) in the experiment on HCC-2998 colon. Also, in the experiment with KM12 colon, the growth is -96.2% (active) and -81.6% (active).
Regarding `Cc1cc[c-]cc1.Fc1c[c-]c(-c2ccccn2)c(F)c1.[Pt+2].c1ccc([PH+](c2ccccc2)c2ccccn2)cc1`, the growth is 26% in the experiment with MOLT-4 leukemia; 42.5% in the experiment with SR leukemia; 15.9% with RPMI-8226 leukemia; 34% in the experiment with OVCAR-8 ovarian; 63.9% with OVCAR-5 ovarian; 57.1% in the experiment on OVCAR-4 ovarian. The growth in the experiment with SK-OV-3 ovarian is 91.7%; in the experiment on IGROV1 ovarian, 53.2%; with OVCAR-3 ovarian, 46.1%; in the experiment on HS 578T breast it was 39.1%; in the experiment with NCI/ADR-RES ovarian it was 88.2%; in the experiment with T-47D breast, 23.5%. In addition, the growth is 63.2% in the experiment on BT-549 breast; 39.3% in the experiment on MDA-MB-435 melanoma; 45.6% in the experiment with SW-620 colon; 38.9% with MCF7 breast; 35% in the experiment on HCT-116 colon; 83.2% with HCC-2998 colon. Moreover, the growth in the experiment on KM12 colon is 52.4%.
Consider `C[C@]12CC[C@H]3[C@@H](C[C@@H]4SC(Nc5ccccc5)=N[C@@]45C/C(=N/O)CC[C@]35C)[C@@H]1CCC2=O`, for which the growth in the experiment with MOLT-4 leukemia is 20.2%; in the experiment on SR leukemia, 2.15% (active); in the experiment on RPMI-8226 leukemia it was -1.41% (active); in the experiment on OVCAR-8 ovarian it was 46.7%; in the experiment on OVCAR-5 ovarian, 99.7%; with OVCAR-4 ovarian, 88%. For the same compound, the growth in the experiment on SK-OV-3 ovarian is 105%; in the experiment on IGROV1 ovarian, 88.4%; in the experiment with OVCAR-3 ovarian, 42.9%; with HS 578T breast, 65.2%; with NCI/ADR-RES ovarian, 86.2%; in the experiment on T-47D breast, 64.4%. Also, the growth with BT-549 breast is 35.6%; in the experiment on MDA-MB-435 melanoma it was 51.6%; in the experiment on SW-620 colon it was 34.8%; with MCF7 breast, 28.4%; with HCT-116 colon, 9.01% (active); in the experiment with HCC-2998 colon, 102%. Moreover, the growth in the experiment with KM12 colon was 67.8%.
Take `O=c1[nH]c(=O)n(Cl)c(=O)n1Cl`: the growth is 113% and 104% in the experiment on MOLT-4 leukemia; 102% and 113% with SR leukemia; 82.1% in the experiment on RPMI-8226 leukemia; 103% and 108% in the experiment on OVCAR-8 ovarian; 102% and 96.2% with OVCAR-5 ovarian; 115% and 109% in the experiment on OVCAR-4 ovarian. The growth was 111% and 109% in the experiment on SK-OV-3 ovarian; 124% and 96.9% in the experiment on IGROV1 ovarian; 111% and 110% in the experiment on OVCAR-3 ovarian; 106% and 99.9% in the experiment on HS 578T breast; 115% and 96.8% in the experiment on NCI/ADR-RES ovarian; 112% and 95.3% with T-47D breast. In addition, the growth with BT-549 breast was 108% and 110%; in the experiment on MDA-MB-435 melanoma, 102% and 114%; in the experiment on SW-620 colon, 105% and 110%; with MCF7 breast it was 108% and 86%; in the experiment on HCT-116 colon it was 113% and 99.4%; in the experiment with HCC-2998 colon, 123% and 96%. Besides, in the experiment with KM12 colon, the growth was 101% and 107%.
Regarding `O=CC1(c2ccccc2)CCN(Cc2ccccc2)CC1`, the growth in the experiment on MOLT-4 leukemia is 99.4%; in the experiment with SR leukemia it was 97.8%; in the experiment on RPMI-8226 leukemia it was 102%; in the experiment on OVCAR-8 ovarian it was 105%; with OVCAR-5 ovarian, 107%; in the experiment on OVCAR-4 ovarian, 103%. The growth is 114% in the experiment with SK-OV-3 ovarian; 108% in the experiment with IGROV1 ovarian; 105% with OVCAR-3 ovarian; 115% with HS 578T breast; 101% with NCI/ADR-RES ovarian; 105% with T-47D breast. Besides, the growth was 106% with BT-549 breast; 98.5% with MDA-MB-435 melanoma; 103% in the experiment on MCF7 breast; 102% in the experiment with HCT-116 colon; 101% in the experiment with HCC-2998 colon.
